The record followed here is paper PMC11006913.

What all share (assay): PBM; 200 nM protein, PBS
Conditions in all cases: dsDNA, one strand shown

Experiment [1] addresses NKX2-5 (Homo sapiens, UniProt P52952 125-210, R139K).
For experiment [2], the target named is T1, NKX2-6 (Homo sapiens, UniProt A6NCS4 118-204, R150C).
T1 sequence: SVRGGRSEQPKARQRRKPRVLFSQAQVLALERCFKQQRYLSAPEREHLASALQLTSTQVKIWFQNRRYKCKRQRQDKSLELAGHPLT

Experiment [3] concerns the target T2, NKX2-6 (Homo sapiens, UniProt A6NCS4 118-204).
T2 sequence: T1 sequence with C33R

The target of experiment [4] is T3, NKX2-6 (Homo sapiens, UniProt A6NCS4 118-204, F151L).
T3 sequence: T1 sequence with C33R, F34L

Experiment [5] concerns the target NKX3-2 (Homo sapiens, UniProt P78367 192-278, P234S).
Experiment [6] has as its target NKX2-5 (Homo sapiens, UniProt P52952 125-210).
For experiment [7], the target named is NKX3-2 (Homo sapiens, UniProt P78367 192-278).
For experiment [8], the target named is T4, NKX2-4 (Homo sapiens, UniProt Q9H2Z4 175-261, P217L).
T4 sequence: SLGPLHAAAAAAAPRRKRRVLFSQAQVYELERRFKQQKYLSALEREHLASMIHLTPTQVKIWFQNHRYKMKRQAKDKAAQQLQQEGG

The target of experiment [9] is T5, NKX2-4 (Homo sapiens, UniProt Q9H2Z4 175-261, T231S).
T5 sequence: T4 sequence with L43P, T57S

The target of experiment [10] is T6, NKX2-4 (Homo sapiens, UniProt Q9H2Z4 175-261).
T6 sequence: T4 sequence with L43P

The target in experiment [11] is T7, NKX2-4 (Homo sapiens, UniProt Q9H2Z4 175-261, R246Q).
T7 sequence: T4 sequence with L43P, R72Q

Experiment [12] has as its target T8, VENTX (Homo sapiens, UniProt O95231 78-163, R121Q).
T8 sequence: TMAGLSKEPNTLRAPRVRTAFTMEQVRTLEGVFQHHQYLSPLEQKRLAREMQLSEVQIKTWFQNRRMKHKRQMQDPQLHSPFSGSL

In experiment [13] the target is T9, VENTX (Homo sapiens, UniProt O95231 78-163).
T9 sequence: T8 sequence with Q44R

Another experiment concerns the target PRRX1 (Homo sapiens, UniProt P54821 80-166, F113S).
Experiment [14] addresses T10, VENTX (Homo sapiens, UniProt O95231 78-163, Y115F).
T10 sequence: T8 sequence with Y38F, Q44R

A further experiment concerns the target HOXB6 (Homo sapiens, UniProt P17509 132-218, K202E).
Experiment [15] concerns the target HOXA2 (Homo sapiens, UniProt O43364 129-215, R185T).
Experiment [16] concerns the target HOXA2 (Homo sapiens, UniProt O43364 129-215, R185K).
In experiment [17] the target is HOXA2 (Homo sapiens, UniProt O43364 129-215, Y150S).
For experiment [18], the target named is HOXA2 (Homo sapiens, UniProt O43364 129-215).

Changes are numbered by the printed parent chain.

NKX3-2 (Homo sapiens, UniProt P78367 192-278, P234S), sequence (P78367 192-278 P234S): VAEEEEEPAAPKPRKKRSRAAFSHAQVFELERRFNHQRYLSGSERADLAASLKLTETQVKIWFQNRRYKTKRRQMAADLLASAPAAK
NKX2-5 (Homo sapiens, UniProt P52952 125-210), sequence (P52952 125-210): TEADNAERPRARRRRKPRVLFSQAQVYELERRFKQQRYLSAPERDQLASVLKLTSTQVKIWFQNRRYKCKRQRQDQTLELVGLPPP
NKX3-2 (Homo sapiens, UniProt P78367 192-278), sequence (P78367 192-278): as the sequence (P78367 192-278 P234S) above, with S43P counted along it
NKX2-5 (Homo sapiens, UniProt P52952 125-210, R139K), sequence (P52952 125-210 R139K): as the sequence (P52952 125-210) above, with R15K counted along it
HOXA2 (Homo sapiens, UniProt O43364 129-215, R185K), sequence (O43364 129-215 R185K): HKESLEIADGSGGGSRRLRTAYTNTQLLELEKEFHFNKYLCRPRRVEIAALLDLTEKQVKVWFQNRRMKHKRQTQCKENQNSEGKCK
HOXA2 (Homo sapiens, UniProt O43364 129-215), sequence (O43364 129-215): as the sequence (O43364 129-215 R185K) above, with K57R counted along it
HOXA2 (Homo sapiens, UniProt O43364 129-215, R185T), sequence (O43364 129-215 R185T): as the sequence (O43364 129-215 R185K) above, with K57T counted along it
HOXB6, sequence (P17509 132-218 K202E): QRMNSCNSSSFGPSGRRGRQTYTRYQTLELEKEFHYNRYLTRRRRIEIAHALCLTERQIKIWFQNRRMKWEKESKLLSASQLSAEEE
HOXA2 (Homo sapiens, UniProt O43364 129-215, Y150S), sequence (O43364 129-215 Y150S): as the sequence (O43364 129-215 R185K) above, with Y22S, K57R counted along it
PRRX1, sequence (P54821 80-166 F113S): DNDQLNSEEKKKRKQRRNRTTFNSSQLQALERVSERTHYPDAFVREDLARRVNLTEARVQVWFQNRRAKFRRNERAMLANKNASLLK

Consider CACTTAGA, for which the binding signal was 12.6 upbm affinity estimate (log intensity, higher = more binding, comparable within an allelic series) with NKX2-5 [1]; 11.7 upbm affinity estimate (log intensity, higher = more binding, comparable within an allelic series) with NKX2-6 [2]; 13.6 upbm affinity estimate (log intensity, higher = more binding, comparable within an allelic series) with NKX2-6 [3]; 10.8 upbm affinity estimate (log intensity, higher = more binding, comparable within an allelic series) with NKX2-6 [4]; 12.6 upbm affinity estimate (log intensity, higher = more binding, comparable within an allelic series) with NKX3-2 [5]; 12.4 upbm affinity estimate (log intensity, higher = more binding, comparable within an allelic series) in the experiment with NKX2-5 [6]. Also, the binding signal with NKX3-2 [7] was 12.8 upbm affinity estimate (log intensity, higher = more binding, comparable within an allelic series).
With CACTTATA, the binding signal with NKX2-5 [1] is 13.1 upbm affinity estimate (log intensity, higher = more binding, comparable within an allelic series); in the experiment with NKX2-4 [8] it was 12.6 upbm affinity estimate (log intensity, higher = more binding, comparable within an allelic series); in the experiment with NKX2-4 [9], 13 upbm affinity estimate (log intensity, higher = more binding, comparable within an allelic series); with NKX2-4 [10], 12.5 upbm affinity estimate (log intensity, higher = more binding, comparable within an allelic series); in the experiment with NKX2-6 [2] it was 12.1 upbm affinity estimate (log intensity, higher = more binding, comparable within an allelic series); in the experiment with NKX2-6 [3], 13.8 upbm affinity estimate (log intensity, higher = more binding, comparable within an allelic series). In addition, the binding signal is 13.2 upbm affinity estimate (log intensity, higher = more binding, comparable within an allelic series) with NKX2-4 [11]; 11.2 upbm affinity estimate (log intensity, higher = more binding, comparable within an allelic series) in the experiment with NKX2-6 [4]; 12.7 upbm affinity estimate (log intensity, higher = more binding, comparable within an allelic series) with NKX3-2 [5]; 12.8 upbm affinity estimate (log intensity, higher = more binding, comparable within an allelic series) with NKX2-5 [6]; 12.8 upbm affinity estimate (log intensity, higher = more binding, comparable within an allelic series) with NKX3-2 [7].
Consider AATAAGTG, for which the binding signal with NKX2-5 [1] is 12.4 upbm affinity estimate (log intensity, higher = more binding, comparable within an allelic series); with NKX2-4 [8], 12.4 upbm affinity estimate (log intensity, higher = more binding, comparable within an allelic series); in the experiment with NKX2-4 [9], 12.8 upbm affinity estimate (log intensity, higher = more binding, comparable within an allelic series); with NKX2-4 [10], 12.3 upbm affinity estimate (log intensity, higher = more binding, comparable within an allelic series); with NKX2-6 [2] it was 11.8 upbm affinity estimate (log intensity, higher = more binding, comparable within an allelic series); with NKX2-6 [3], 13.3 upbm affinity estimate (log intensity, higher = more binding, comparable within an allelic series). Also, the binding signal with NKX2-4 [11] is 12.9 upbm affinity estimate (log intensity, higher = more binding, comparable within an allelic series); in the experiment with NKX2-6 [4] it was 10.7 upbm affinity estimate (log intensity, higher = more binding, comparable within an allelic series); in the experiment with NKX2-5 [6], 12.4 upbm affinity estimate (log intensity, higher = more binding, comparable within an allelic series).
As for CACTTTAA, the binding signal with NKX2-5 [1] is 12.4 upbm affinity estimate (log intensity, higher = more binding, comparable within an allelic series); with NKX2-4 [8], 12.5 upbm affinity estimate (log intensity, higher = more binding, comparable within an allelic series); in the experiment with NKX2-4 [9], 12.9 upbm affinity estimate (log intensity, higher = more binding, comparable within an allelic series); with NKX2-4 [10], 12.3 upbm affinity estimate (log intensity, higher = more binding, comparable within an allelic series); with NKX2-6 [2], 11.7 upbm affinity estimate (log intensity, higher = more binding, comparable within an allelic series); with NKX2-6 [3], 13.4 upbm affinity estimate (log intensity, higher = more binding, comparable within an allelic series). Moreover, the binding signal with NKX2-4 [11] was 13 upbm affinity estimate (log intensity, higher = more binding, comparable within an allelic series); with NKX2-6 [4], 10.7 upbm affinity estimate (log intensity, higher = more binding, comparable within an allelic series); with NKX3-2 [5], 12.5 upbm affinity estimate (log intensity, higher = more binding, comparable within an allelic series); with NKX2-5 [6], 12.4 upbm affinity estimate (log intensity, higher = more binding, comparable within an allelic series); in the experiment with NKX3-2 [7] it was 12.6 upbm affinity estimate (log intensity, higher = more binding, comparable within an allelic series).
On to TAAGTGGA, for which the binding signal was 13.2 upbm affinity estimate (log intensity, higher = more binding, comparable within an allelic series) in the experiment with NKX2-5 [1]; 12.8 upbm affinity estimate (log intensity, higher = more binding, comparable within an allelic series) in the experiment with NKX2-4 [8]; 13.2 upbm affinity estimate (log intensity, higher = more binding, comparable within an allelic series) in the experiment with NKX2-4 [9]; 12.6 upbm affinity estimate (log intensity, higher = more binding, comparable within an allelic series) with NKX2-4 [10]; 12.3 upbm affinity estimate (log intensity, higher = more binding, comparable within an allelic series) in the experiment with NKX2-6 [2]; 13.9 upbm affinity estimate (log intensity, higher = more binding, comparable within an allelic series) with NKX2-6 [3]. Also, the binding signal with NKX2-4 [11] was 13.3 upbm affinity estimate (log intensity, higher = more binding, comparable within an allelic series); with NKX2-6 [4], 11.3 upbm affinity estimate (log intensity, higher = more binding, comparable within an allelic series); in the experiment with NKX3-2 [5], 13.2 upbm affinity estimate (log intensity, higher = more binding, comparable within an allelic series); in the experiment with NKX2-5 [6], 13.1 upbm affinity estimate (log intensity, higher = more binding, comparable within an allelic series); with NKX3-2 [7] it was 13.3 upbm affinity estimate (log intensity, higher = more binding, comparable within an allelic series).
Take ACCACTTA: the binding signal in the experiment with NKX2-5 [1] was 13.2 upbm affinity estimate (log intensity, higher = more binding, comparable within an allelic series); with NKX2-4 [8] it was 12.7 upbm affinity estimate (log intensity, higher = more binding, comparable within an allelic series); with NKX2-4 [9] it was 13.1 upbm affinity estimate (log intensity, higher = more binding, comparable within an allelic series); with NKX2-4 [10] it was 12.6 upbm affinity estimate (log intensity, higher = more binding, comparable within an allelic series); with NKX2-6 [2], 12.3 upbm affinity estimate (log intensity, higher = more binding, comparable within an allelic series); with NKX2-6 [3] it was 14 upbm affinity estimate (log intensity, higher = more binding, comparable within an allelic series). In addition, the binding signal is 13.2 upbm affinity estimate (log intensity, higher = more binding, comparable within an allelic series) in the experiment with NKX2-4 [11]; 11.4 upbm affinity estimate (log intensity, higher = more binding, comparable within an allelic series) with NKX2-6 [4]; 13.3 upbm affinity estimate (log intensity, higher = more binding, comparable within an allelic series) with NKX3-2 [5]; 13.1 upbm affinity estimate (log intensity, higher = more binding, comparable within an allelic series) with NKX2-5 [6]; 13.3 upbm affinity estimate (log intensity, higher = more binding, comparable within an allelic series) in the experiment with NKX3-2 [7].
For CGGGCTCC, the binding signal in the experiment with NKX2-5 [1] is 8.64 upbm affinity estimate (log intensity, higher = more binding, comparable within an allelic series); with VENTX [12], 7.54 upbm affinity estimate (log intensity, higher = more binding, comparable within an allelic series); with VENTX [13] it was 6.97 upbm affinity estimate (log intensity, higher = more binding, comparable within an allelic series); in the experiment with PRRX1 it was 8.95 upbm affinity estimate (log intensity, higher = more binding, comparable within an allelic series); with VENTX [14], 7.32 upbm affinity estimate (log intensity, higher = more binding, comparable within an allelic series); with HOXB6, 8.71 upbm affinity estimate (log intensity, higher = more binding, comparable within an allelic series). The binding signal is 6.41 upbm affinity estimate (log intensity, higher = more binding, comparable within an allelic series) in the experiment with HOXA2 [15]; 9.11 upbm affinity estimate (log intensity, higher = more binding, comparable within an allelic series) with NKX2-6 [3]; 9.88 upbm affinity estimate (log intensity, higher = more binding, comparable within an allelic series) in the experiment with HOXA2 [16]; 9.07 upbm affinity estimate (log intensity, higher = more binding, comparable within an allelic series) with NKX2-6 [4]; 10.2 upbm affinity estimate (log intensity, higher = more binding, comparable within an allelic series) in the experiment with HOXA2 [17]; 6.39 upbm affinity estimate (log intensity, higher = more binding, comparable within an allelic series) with HOXA2 [18]. The binding signal with NKX2-5 [6] is 8.58 upbm affinity estimate (log intensity, higher = more binding, comparable within an allelic series).
In the case of GCCACTTA, the binding signal with NKX2-5 [1] was 13.3 upbm affinity estimate (log intensity, higher = more binding, comparable within an allelic series); in the experiment with NKX2-4 [8] it was 12.7 upbm affinity estimate (log intensity, higher = more binding, comparable within an allelic series); with NKX2-4 [9], 13 upbm affinity estimate (log intensity, higher = more binding, comparable within an allelic series); with NKX2-4 [10], 12.5 upbm affinity estimate (log intensity, higher = more binding, comparable within an allelic series); in the experiment with NKX2-6 [2] it was 12.2 upbm affinity estimate (log intensity, higher = more binding, comparable within an allelic series); with NKX2-6 [3], 14 upbm affinity estimate (log intensity, higher = more binding, comparable within an allelic series). The binding signal with NKX2-4 [11] is 13.2 upbm affinity estimate (log intensity, higher = more binding, comparable within an allelic series); in the experiment with NKX2-6 [4], 11.2 upbm affinity estimate (log intensity, higher = more binding, comparable within an allelic series); in the experiment with NKX3-2 [5], 13.3 upbm affinity estimate (log intensity, higher = more binding, comparable within an allelic series); in the experiment with NKX2-5 [6], 13.1 upbm affinity estimate (log intensity, higher = more binding, comparable within an allelic series); with NKX3-2 [7], 13.4 upbm affinity estimate (log intensity, higher = more binding, comparable within an allelic series).
Take CTAATTGC: the binding signal with NKX2-5 [1] is 10.9 upbm affinity estimate (log intensity, higher = more binding, comparable within an allelic series); with VENTX [12], 12.3 upbm affinity estimate (log intensity, higher = more binding, comparable within an allelic series); in the experiment with VENTX [13], 12.7 upbm affinity estimate (log intensity, higher = more binding, comparable within an allelic series); with VENTX [14], 12 upbm affinity estimate (log intensity, higher = more binding, comparable within an allelic series); in the experiment with HOXB6, 9.81 upbm affinity estimate (log intensity, higher = more binding, comparable within an allelic series); with HOXA2 [15], 13.1 upbm affinity estimate (log intensity, higher = more binding, comparable within an allelic series). Further, the binding signal with HOXA2 [16] is 13.5 upbm affinity estimate (log intensity, higher = more binding, comparable within an allelic series); in the experiment with HOXA2 [17], 10.7 upbm affinity estimate (log intensity, higher = more binding, comparable within an allelic series); with HOXA2 [18] it was 12.6 upbm affinity estimate (log intensity, higher = more binding, comparable within an allelic series); with NKX2-5 [6], 11.1 upbm affinity estimate (log intensity, higher = more binding, comparable within an allelic series).
